# Measured values taken from ChEMBL document CHEMBL3433997, “St. Jude Leishmania screening dataset” (2016).
# Columns and labels:
# Format in all cases: functional
# [1] = target: Solute carrier family 2, facilitated glucose transporter member 1 (Homo sapiens) (UniProt P11166); assay: ST_JUDE_LEISH: Cytotoxicity at 2uM final concentration against transgenic Leishmania Mexicana promastigotes LmGLUT1 that are glucose transport deficient and complemented with the human glucose transporter GLUT1. Activity is measured by DNA content using SYBR green in vitro
# Solute carrier family 2, facilitated glucose transporter member 1 (Homo sapiens), sequence (P11166 whole entry): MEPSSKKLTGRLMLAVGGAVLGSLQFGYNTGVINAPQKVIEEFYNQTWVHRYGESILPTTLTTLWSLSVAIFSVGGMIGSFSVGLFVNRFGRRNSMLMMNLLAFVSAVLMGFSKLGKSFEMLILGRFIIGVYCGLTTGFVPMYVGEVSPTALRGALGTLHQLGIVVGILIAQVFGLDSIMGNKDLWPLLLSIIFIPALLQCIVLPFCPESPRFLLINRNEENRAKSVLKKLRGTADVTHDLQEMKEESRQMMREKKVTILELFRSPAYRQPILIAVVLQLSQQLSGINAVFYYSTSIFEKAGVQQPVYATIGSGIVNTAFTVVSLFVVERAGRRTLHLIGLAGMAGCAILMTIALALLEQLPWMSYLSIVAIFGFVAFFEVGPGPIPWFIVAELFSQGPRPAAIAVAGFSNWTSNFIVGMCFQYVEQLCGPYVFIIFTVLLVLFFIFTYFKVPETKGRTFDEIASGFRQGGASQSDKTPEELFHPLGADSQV
# [2] = target: Hexose transporter 1 (Plasmodium falciparum) (UniProt O97467); assay: ST_JUDE_LEISH: Cytotoxicity at 2uM final concentration against transgenic Leishmania Mexicana promastigotes LmPfHT that are glucose transport deficient and complemented with the Plasmodium falciparum hexose transporter. Activity is measured by DNA content using SYBR green in vitro
# [3] = target: Glucose transporter (Leishmania mexicana) (UniProt O61059); assay: ST_JUDE_LEISH: Cytotoxicity at 2uM final concentration against transgenic Leishmania Mexicana promastigotes LmGT2 that are glucose transport deficient and complemented with the L. Mexicana glucose transporter 2. Activity is measured by DNA content using SYBR green in vitro
Compound,inhibition [1],inhibition [2],inhibition [3]
O=S(=O)(Nc1cccc(CCN2CCC(N3CCCCC3)CC2)c1)c1cccc2ccccc12,4.59%,2.76%,3.28%
COC(=O)c1ccc(-c2ccc(-c3cccnc3)cc2C)cc1,91.7%,90.5%,74.1%
COc1ccc2nccc([C@@H](O)CN3CCC(NCCOc4cc(C(F)(F)F)ccc4F)CC3)c2c1,21.5%,33.3%,14.4%
O=C(/C=C/c1ccc(Cl)c(Cl)c1)NCCCCCN1CCCN(C(=O)Nc2cc(Cl)cc(Cl)c2)CC1,3.31%,3.85%,6.4%
CN(C)c1c(CNCCCCCCNCc2ccc3ccccc3c2N(C)C)ccc2ccccc12,8.79%,8.66%,7.38%
COc1ccc(C(=O)NC(c2ccc(Cl)cc2Cl)c2cc(Cl)c3cccnc3c2O)cc1 (stereo not given),0.87%,3.16%,-1.58%
COc1ccccc1C(=O)N1CCN(Cc2cccs2)CC1,7.76%,7.28%,9.06%
Cc1cccc(Oc2cccc3[nH]nc(N)c23)c1,3.75%,3.96%,3.98%
CCOC(=O)c1ccc(NC(=O)Nc2cccc(-c3ccc(-c4nc5cc(F)ccc5[nH]4)cc3)c2)cc1,2.21%,2.88%,0.33%
O=C(Nc1ccc2c(c1)OCO2)NC1CCN(c2ccnc(Nc3ccc(F)cc3)n2)C1 (stereo not given),0.34%,6.37%,3.79%
CCCCCCC(N)c1ccc(OCCCOc2ccc(C(N)CCCCCC)cc2)cc1 (stereo not given),107%,106%,109%
COc1cc(C(C)C)nc2ccc(NC(=O)c3ccc(C(=O)Nc4ccc5nc(C(C)C)cc(OC)c5c4)cc3)cc12,6.44%,5.94%,3.76%
COc1ccc(C2CCN(CCCNC(=O)c3ccc(NC(=O)c4ccc(Cl)cc4)cc3)CC2)c(OC)c1,3.85%,4.23%,3.54%
COc1ccc(Nc2nccc(-c3cccc(NC(=O)c4cc5cc(F)ccc5[nH]4)c3)n2)cc1,3.61%,0.11%,-1.2%
CC(Cc1ccc(NC(=O)c2ccc(CC(C)NCc3ccc(Cl)cc3)cc2)cc1)NCCc1cccc(Cl)c1 (stereo not given),10.3%,6.78%,1.33%
CCOc1cc(C(=O)NC2CCN(Cc3ccccc3)CC2)ccc1-c1nc2cc(Cl)ccc2[nH]1,4.1%,5.59%,3.09%
CC(C)CCN1CCC(Oc2ccc(NC(=O)c3ccco3)cc2Cl)CC1,7.85%,9.84%,5.26%
CC(C)COc1ccc(Cl)cc1Cc1nc(-c2nc3ccc(N4CCN(C)CC4)nc3[nH]2)cs1,-3.46%,1.5%,3.9%
CCCCNC(=O)[C@@H]1CCCN1C(=O)c1ccc(O)c(-c2ccc(Cl)c(Cl)c2)c1,1.42%,0.27%,-3.49%
NCC1CCCN1Cc1cccc(-c2cccc(-c3nc4cc(F)ccc4[nH]3)c2)c1 (stereo not given),0.19%,0.88%,1.02%
O=C(Nc1cccc(Cl)c1)OC1CCCN2CCCCC12 (stereo not given),10.8%,10.6%,9.42%
O=C(NCCN1CCCC1)N1CCCN(c2ncnc3cc(-c4ccc(Cl)cc4)sc23)CC1,0.21%,1.33%,0.08%
O=S(=O)(c1cccc(F)c1)c1ccc(Nc2ncnc3cc(Br)sc23)cc1Cl,3.23%,2.8%,-1.17%
Cc1cnc(Nc2cccnc2)nc1Nc1ccccc1C(=O)NC(C)C,1.01%,1.12%,2.25%

Compound,inhibition [1],inhibition [2],inhibition [3]
Cc1nnsc1C(=O)Nc1cccc(-c2ccc(-c3nc4ccccc4[nH]3)cc2)c1,7.04%,9.93%,4.11%
COc1ccc(CN(C)CCCOc2ccc(NC(=O)c3cccc4c(=O)c5cccc(F)c5[nH]c34)cc2)cc1OC,4.27%,3.24%,3.1%
CC12CCC(C(=O)N(CC(O)Cn3c4ccc(Cl)cc4c4cc(Cl)ccc43)C1=O)C2(C)C (stereo not given),2.14%,0.85%,0.38%
CCC1(C)CC(CCNCc2ccccc2O)(c2ccccc2OC)CCO1 (stereo not given),0.62%,-0.31%,0.88%
COc1ccc(C(=O)Nc2cc(Br)c3c(c2)CNCC3)cc1C(F)(F)F,4.52%,1.74%,1.37%
CCCN(CCC)c1nn2c(=O)c(C(=O)N3CCN(Cc4ccccc4)CC3)cnc2s1,1.4%,1.87%,2.14%
CCn1cc(CN2CCCC(C(=O)Nc3ccc(-c4nc5ccccc5[nH]4)cc3)C2)c(C)n1 (stereo not given),3.61%,4.26%,3.25%
CCOC(=O)c1c(SCc2cccc(F)c2F)[nH]c2ccccc2c1=O,0.37%,-0.99%,1.97%
Cc1nc(Nc2ccc(F)cc2)nc(N2CCc3ccccc3[C@@H]2C)c1C,3.94%,5.21%,1.46%
Cc1nc(NC(=N)N)nc2ccc(C(C)(C)C)cc12,0.73%,0.81%,1.22%
O=C(Cn1c(SCc2cccc(F)c2F)cc(=O)c2ccccc21)N(CCN1CCCCC1)Cc1ccc(-c2ccc(C(F)(F)F)cc2)cc1,-1.53%,-1.37%,-1.85%
O=C(NC1CCN(CCN2CCC(c3ccccc3C(F)(F)F)CC2)CC1)c1ccc(-c2ccc(Cl)cc2)cc1,9.46%,0.61%,1.57%
COc1ccc(-n2cc(C(=O)c3cc(Br)ccc3O)cc(C#N)c2=O)cc1Cl,3.4%,1.9%,0.95%
CCCCCCOc1ccc2ccccc2c1CNCCCCCCNCc1c(OCCCCCC)ccc2ccccc12,16.8%,21.5%,7.86%
Cc1cccc2nc(-c3ccc(-c4ccc(CNCC5CCCO5)cc4)s3)[nH]c12 (stereo not given),1.99%,2.71%,1.98%
Clc1ccc(-n2cnc3c(Nc4ccc(Oc5ccccc5)cc4)ncnc32)cc1Cl,1.38%,1.39%,-1.22%
O=C(Nc1cccc(-c2csc(-c3ccccc3)n2)c1)c1cccs1,2.64%,2.57%,0.7%
COC(=O)Cn1c(C2CCN(CC3CCC(NC(=O)/C=C/c4ccc(Cl)c(Cl)c4)CC3)CC2)nc2ccccc21 (stereo not given),1.86%,0.18%,2.43%
CS(=O)(=O)N(c1ccc(F)cc1)c1cc(C(=O)N[C@@H](Cc2ccccc2)[C@H](O)CNCc2cccc(C(F)(F)F)c2)cc(N2CCCC2=O)c1,1.67%,-0.54%,-1.53%
CC(C)(Oc1c(C2CCN(CCCCNC(=O)c3ccc(-c4ccc(Cl)cc4)cc3)CC2)ccc2c1CCCC2)C(N)=O,-2.15%,-0.94%,-1.84%
CC(C)C[C@H](NC(=O)c1cc2ccccc2s1)C(=O)N[C@H]1CCN(Cc2ccc(OC[C@@H]3CCCN3C)c3ccccc23)C1,3.88%,5.05%,2.71%
Nc1nc(N)c2c(ccc3nn(Cc4cccnc4)cc32)n1,5.81%,5.44%,4.81%
CSc1ccc(NC(=O)Nc2cc(C)nc3ccccc23)cc1Br,-2.43%,0.36%,0.36%
CC(C)N1CCC(N(Cc2ccc(-c3ccc(C(F)(F)F)cc3)cc2)C(=O)Cn2c(SCc3cccc(F)c3F)nc(=O)c3ccccc32)CC1,6.03%,4.99%,4.15%

Compound,inhibition [1],inhibition [2],inhibition [3]
Cc1cnc(C(=O)Nc2cccc(-c3csc(-c4nc5ccccc5[nH]4)c3)c2)cn1,5.41%,1.2%,3.93%
Cc1ccc(NC(=O)N2CCN(CCCCCNC(=O)/C=C/c3ccc(Cl)c(Cl)c3)CC2)cc1C,8.95%,7.71%,6.33%
CCCC(C)NC[C@@H](O)[C@H](Cc1ccccc1)NC(=O)c1cc(NCC)cc(N2CCCCS2(=O)=O)c1 (stereo not given in full),0.32%,0.76%,-2.92%
Cc1nc(-c2ccc(-c3ccc(NC(=O)Nc4ccc(I)c(OCCN(C)C)c4)cc3)c(C)c2)no1,7%,5.44%,3.02%
CNCCNCc1cccc(-c2ccc(-c3nc4cc(C(F)(F)F)ccc4[nH]3)s2)c1,2.35%,3.82%,1.39%
COc1ccc(NC(=O)Nc2cccc(-c3ccc(-c4nc5cc(C(F)(F)F)ccc5[nH]4)cc3)c2)cc1,0.43%,-0.19%,-2.91%
FC(F)(F)c1ccc2[nH]ccc(=NN=Cc3ccc(Cl)cc3)c2c1,3.42%,3.11%,2.9%
COc1cccc(OC)c1OCCCON1C(=N)N=C(N)NC1(C)C,1.91%,1.49%,2.31%
CC(=O)Nc1[nH]c(-c2ccccc2)nc1C(N)=O,-1.96%,-0.89%,-1.65%
CC(C)C[C@H](NC(=O)c1ccc(OCCN2CCOCC2)cc1)C(=O)N[C@H](/C=N/N1CCN(C)C1=O)CCc1ccccc1,3.09%,5.16%,3.85%
CSc1cccc(Nc2nc3ccc(S(=O)(=O)NCC(C)C)cc3n2C(C)C(C)C)c1 (stereo not given),2.75%,4.12%,2.98%
Cc1ccc2[nH]c(-c3ccccc3N)cc2c1,3.92%,4.5%,4.49%
COc1cc2nc(N3CCC(CNC(=O)c4ccc(-c5ccc(C(=O)N(C)C)cc5OCCO)cc4)CC3)nc(N)c2cc1OC,-1.09%,2.24%,1.27%
CC(C)(C)N1CCC(N(Cc2ccc(-c3ccc(C(F)(F)F)cc3)cc2)C(=O)Cn2c(CCc3cccc(F)c3F)cc(=O)c3ccccc32)CC1,1.29%,0.14%,1.02%
Cc1cccc2nc(-c3cccc(-c4ccc(NC(=O)C5CC(=O)Nc6ccccc65)cc4)c3)[nH]c12 (stereo not given),2.47%,3.87%,0.15%
CCCNCc1ccc(-c2ccc(CN(CC3CCCO3)C(=O)COc3ccccc3Cl)cc2)nc1 (stereo not given),4.33%,4.73%,2.71%
O=C(CC1CCCC1)N(Cc1ccc(-c2ccc(CNC3Cc4ccccc4C3)cc2)cc1)CC1CCCCN1 (stereo not given),38.3%,4.62%,2.06%
CC(=O)c1cc(N2CCCC2)ccc1N,2.5%,2.6%,2.09%
O=C(NCc1cccc(F)c1)Nc1ccc(-c2cccc(-c3nc4ccccc4[nH]3)c2)cc1,2.57%,4.32%,-0.32%
O=C1COC2(CN1C1CCN(Cc3ccc(O)c(Cl)c3)C1)c1ccccc1-c1ccccc12 (stereo not given),9.11%,7.57%,5.67%
O=C(/C=C/c1ccc(Cl)c(Cl)c1)NCCCCCN1CCC(CCNC(=O)Cc2ccc(Cl)cc2)CC1,1.7%,0.82%,4.06%
Cc1cc(=NN=Cc2ccc(F)cc2)c2ccc(C(F)(F)F)cc2[nH]1,3%,4.59%,1.74%
